# Reference: paper PMC11006913
# Substitutions are numbered along the chain they refer to.
# Legend:
# Assay in all cases: PBM; 200 nM protein, PBS
# Conditions in all cases: dsDNA, one strand shown
# NKX2-6 [1] = target: T1, NKX2-6 (Homo sapiens, UniProt A6NCS4 118-204)
# T1 sequence: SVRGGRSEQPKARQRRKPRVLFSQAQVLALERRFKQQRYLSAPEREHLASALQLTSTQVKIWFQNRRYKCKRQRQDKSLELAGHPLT
# VAX1 [2] = target: VAX1 (Homo sapiens, UniProt Q5SQQ9 86-172)
# NKX2-6 [3] = target: T2, NKX2-6 (Homo sapiens, UniProt A6NCS4 118-204, F151L)
# T2 sequence: T1 sequence with F34L
# VAX1 [4] = target: VAX1 (Homo sapiens, UniProt Q5SQQ9 86-172, T142I)
# VAX1 [5] = target: VAX1 (Homo sapiens, UniProt Q5SQQ9 86-172, K157R)
# PITX2 = PITX2 (Homo sapiens, UniProt Q99697 72-157)
# ALX3 [6] = target: ALX3 (Homo sapiens, UniProt O95076 139-225)
# ALX3 [7] = target: ALX3 (Homo sapiens, UniProt O95076 139-225, L168Q)
# Chain of ALX3 (Homo sapiens, UniProt O95076 139-225, L168Q) (O95076 139-225 L168Q): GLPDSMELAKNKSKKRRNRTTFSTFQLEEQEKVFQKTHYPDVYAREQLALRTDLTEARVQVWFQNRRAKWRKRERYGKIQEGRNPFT
# Chain of VAX1 (Homo sapiens, UniProt Q5SQQ9 86-172) (Q5SQQ9 86-172): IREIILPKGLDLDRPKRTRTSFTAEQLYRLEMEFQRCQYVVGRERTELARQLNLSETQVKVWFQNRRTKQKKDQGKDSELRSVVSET
# Chain of VAX1 (Homo sapiens, UniProt Q5SQQ9 86-172, K157R) (Q5SQQ9 86-172 K157R): as the sequence (Q5SQQ9 86-172) above, with K72R counted along it
# Chain of VAX1 (Homo sapiens, UniProt Q5SQQ9 86-172, T142I) (Q5SQQ9 86-172 T142I): as the sequence (Q5SQQ9 86-172) above, with T57I counted along it
# Chain of ALX3 (Homo sapiens, UniProt O95076 139-225) (O95076 139-225): as the sequence (O95076 139-225 L168Q) above, with Q30L counted along it
sequence,measurement,setting,value
CGCTCGGC,binding signal,NKX2-6 [1],"9.08 upbm affinity estimate (log intensity, higher = more binding, comparable within an allelic series)"
same,binding signal,VAX1 [2],"6.93 upbm affinity estimate (log intensity, higher = more binding, comparable within an allelic series)"
same,binding signal,NKX2-6 [3],"9.38 upbm affinity estimate (log intensity, higher = more binding, comparable within an allelic series)"
same,binding signal,VAX1 [4],"6.99 upbm affinity estimate (log intensity, higher = more binding, comparable within an allelic series)"
same,binding signal,VAX1 [5],"6.71 upbm affinity estimate (log intensity, higher = more binding, comparable within an allelic series)"
GCATCGGC,binding signal,NKX2-6 [1],"9.23 upbm affinity estimate (log intensity, higher = more binding, comparable within an allelic series)"
same,binding signal,NKX2-6 [3],"9.43 upbm affinity estimate (log intensity, higher = more binding, comparable within an allelic series)"
ACTACTTA,binding signal,NKX2-6 [1],"13.5 upbm affinity estimate (log intensity, higher = more binding, comparable within an allelic series)"
same,binding signal,NKX2-6 [3],"10.5 upbm affinity estimate (log intensity, higher = more binding, comparable within an allelic series)"
GGCCCGTA,binding signal,NKX2-6 [1],"9.15 upbm affinity estimate (log intensity, higher = more binding, comparable within an allelic series)"
same,binding signal,NKX2-6 [3],"9.45 upbm affinity estimate (log intensity, higher = more binding, comparable within an allelic series)"
CTGTGGCC,binding signal,NKX2-6 [1],"9.24 upbm affinity estimate (log intensity, higher = more binding, comparable within an allelic series)"
same,binding signal,PITX2,"7.86 upbm affinity estimate (log intensity, higher = more binding, comparable within an allelic series)"
same,binding signal,NKX2-6 [3],"9.38 upbm affinity estimate (log intensity, higher = more binding, comparable within an allelic series)"
CAGGCACA,binding signal,NKX2-6 [1],"9.47 upbm affinity estimate (log intensity, higher = more binding, comparable within an allelic series)"
same,binding signal,NKX2-6 [3],"9.38 upbm affinity estimate (log intensity, higher = more binding, comparable within an allelic series)"
CAGTCTGC,binding signal,NKX2-6 [1],"9.37 upbm affinity estimate (log intensity, higher = more binding, comparable within an allelic series)"
same,binding signal,NKX2-6 [3],"9.38 upbm affinity estimate (log intensity, higher = more binding, comparable within an allelic series)"
GGCGTTAC,binding signal,NKX2-6 [1],"9.36 upbm affinity estimate (log intensity, higher = more binding, comparable within an allelic series)"
same,binding signal,NKX2-6 [3],"9.53 upbm affinity estimate (log intensity, higher = more binding, comparable within an allelic series)"
CGTCCTGC,binding signal,NKX2-6 [1],"9 upbm affinity estimate (log intensity, higher = more binding, comparable within an allelic series)"
same,binding signal,PITX2,"7.8 upbm affinity estimate (log intensity, higher = more binding, comparable within an allelic series)"
same,binding signal,NKX2-6 [3],"9.34 upbm affinity estimate (log intensity, higher = more binding, comparable within an allelic series)"
CGGGACGC,binding signal,NKX2-6 [1],"9.53 upbm affinity estimate (log intensity, higher = more binding, comparable within an allelic series)"
same,binding signal,NKX2-6 [3],"9.25 upbm affinity estimate (log intensity, higher = more binding, comparable within an allelic series)"
CGCTTAAG,binding signal,NKX2-6 [1],"12.2 upbm affinity estimate (log intensity, higher = more binding, comparable within an allelic series)"
same,binding signal,VAX1 [2],"9.23 upbm affinity estimate (log intensity, higher = more binding, comparable within an allelic series)"
same,binding signal,NKX2-6 [3],"9.9 upbm affinity estimate (log intensity, higher = more binding, comparable within an allelic series)"
same,binding signal,VAX1 [4],"8.86 upbm affinity estimate (log intensity, higher = more binding, comparable within an allelic series)"
same,binding signal,VAX1 [5],"9.02 upbm affinity estimate (log intensity, higher = more binding, comparable within an allelic series)"
CATGTGGG,binding signal,NKX2-6 [1],"9.41 upbm affinity estimate (log intensity, higher = more binding, comparable within an allelic series)"
same,binding signal,NKX2-6 [3],"9.56 upbm affinity estimate (log intensity, higher = more binding, comparable within an allelic series)"
GGTGCGAC,binding signal,NKX2-6 [1],"9.44 upbm affinity estimate (log intensity, higher = more binding, comparable within an allelic series)"
same,binding signal,NKX2-6 [3],"9.43 upbm affinity estimate (log intensity, higher = more binding, comparable within an allelic series)"
CGGCGTGA,binding signal,NKX2-6 [1],"9.3 upbm affinity estimate (log intensity, higher = more binding, comparable within an allelic series)"
same,binding signal,NKX2-6 [3],"9.33 upbm affinity estimate (log intensity, higher = more binding, comparable within an allelic series)"
CGTTTGCC,binding signal,NKX2-6 [1],"9.35 upbm affinity estimate (log intensity, higher = more binding, comparable within an allelic series)"
same,binding signal,NKX2-6 [3],"9.53 upbm affinity estimate (log intensity, higher = more binding, comparable within an allelic series)"
ACTTACAT,binding signal,NKX2-6 [1],"11.6 upbm affinity estimate (log intensity, higher = more binding, comparable within an allelic series)"
same,binding signal,ALX3 [6],"8.97 upbm affinity estimate (log intensity, higher = more binding, comparable within an allelic series)"
same,binding signal,ALX3 [7],"8.46 upbm affinity estimate (log intensity, higher = more binding, comparable within an allelic series)"
same,binding signal,NKX2-6 [3],"9.95 upbm affinity estimate (log intensity, higher = more binding, comparable within an allelic series)"
CCGTTGGC,binding signal,NKX2-6 [1],"9.2 upbm affinity estimate (log intensity, higher = more binding, comparable within an allelic series)"
same,binding signal,NKX2-6 [3],"9.41 upbm affinity estimate (log intensity, higher = more binding, comparable within an allelic series)"
CAGCCGTC,binding signal,NKX2-6 [1],"9.5 upbm affinity estimate (log intensity, higher = more binding, comparable within an allelic series)"
same,binding signal,NKX2-6 [3],"9.26 upbm affinity estimate (log intensity, higher = more binding, comparable within an allelic series)"
CTTAAGGC,binding signal,NKX2-6 [1],"11.5 upbm affinity estimate (log intensity, higher = more binding, comparable within an allelic series)"
same,binding signal,NKX2-6 [3],"9.76 upbm affinity estimate (log intensity, higher = more binding, comparable within an allelic series)"
CCGGCACC,binding signal,NKX2-6 [1],"9.34 upbm affinity estimate (log intensity, higher = more binding, comparable within an allelic series)"
same,binding signal,NKX2-6 [3],"9.34 upbm affinity estimate (log intensity, higher = more binding, comparable within an allelic series)"
GCTAAGTA,binding signal,NKX2-6 [1],"12.9 upbm affinity estimate (log intensity, higher = more binding, comparable within an allelic series)"
same,binding signal,NKX2-6 [3],"10.4 upbm affinity estimate (log intensity, higher = more binding, comparable within an allelic series)"
GGAAAGTA,binding signal,NKX2-6 [1],"11.2 upbm affinity estimate (log intensity, higher = more binding, comparable within an allelic series)"
same,binding signal,NKX2-6 [3],"9.87 upbm affinity estimate (log intensity, higher = more binding, comparable within an allelic series)"
CCAGAATC,binding signal,NKX2-6 [1],"9.71 upbm affinity estimate (log intensity, higher = more binding, comparable within an allelic series)"
same,binding signal,NKX2-6 [3],"9.51 upbm affinity estimate (log intensity, higher = more binding, comparable within an allelic series)"
GTTCCACA,binding signal,NKX2-6 [1],"9.21 upbm affinity estimate (log intensity, higher = more binding, comparable within an allelic series)"
same,binding signal,NKX2-6 [3],"9.42 upbm affinity estimate (log intensity, higher = more binding, comparable within an allelic series)"
ATGCCCTG,binding signal,NKX2-6 [1],"9.6 upbm affinity estimate (log intensity, higher = more binding, comparable within an allelic series)"
same,binding signal,NKX2-6 [3],"9.34 upbm affinity estimate (log intensity, higher = more binding, comparable within an allelic series)"
